Experimental data reported in PubChem BioAssay.
The source made the active and inactive calls.

Experiments:
[1] = tested on: Plasmodium falciparum Sir2 (PF13_0152, Sir2A); test: pfSir2 binders on small-molecule microarrays, primary screen, biochemical, small-molecule microarray, 635 nm fluorescence (AID 1098); details: small-molecule microarray binding, fluorescence 635 nm; higher = more signal;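 further: score merges spot fluorescence intensity with its signal-to-noise ratio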
[2] = small-molecule microarray binders of probe aDKK1, primary screen, biochemical, biotinylated probe, 635/667 nm fluorescence (AID 1099); details: higher = more signal;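 further: score merges 667nm spot fluorescence with signal to noise across triplicate slides; reference of the scale not given here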
[3] = small-molecule microarray binders of probe aCHRDL2, primary screen, biochemical, biotinylated probe, 635/667 nm fluorescence (AID 1100); details: higher = more signal
[4] = splicing luciferase reporter signal modulators, primary screen, spliceosome inhibition project, cell-based, HEK293, splice +/- reporter (AID 1101); details: luminescence, 24 h, higher = more signal, called active from +8 up or from −8 down;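 further: HEK293 cells carrying a splicing-competent luciferase reporter gene; test concentration not given here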
[5] = target: Fibroblast growth factor 10 (Homo sapiens) (UniProt O15520); test: FGF10 binders on small-molecule microarrays, primary screen, biochemical, small-molecule microarray, 635 nm fluorescence (AID 1102); details: FGF10 binding, fluorescence 635 nm, higher = more signal
[6] = tested on: glycogen synthase kinase-3 (GSK3A per assay name; protocol says GSK3B); test: GSK3 binders on small-molecule microarrays, primary screen, biochemical, small-molecule microarray, 635 nm fluorescence, GSK3A (AID 1103); details: small-molecule microarray binding, fluorescence 635 nm; higher = more signal; further: the record names both GSK3A and GSK3B
[7] = target: Epidermal growth factor receptor (Homo sapiens) (UniProt P00533); test: EGFR binders on small-molecule microarrays, primary screen, biochemical, small-molecule microarray, 635 nm fluorescence (AID 1104); details: EGFR binding, higher = more signal;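 further: score merges 667 nm emission intensity with spot signal to noise over triplicate slides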
[8] = target: Follistatin-related protein 3 (Homo sapiens) (UniProt O95633); test: FSTL3 binders on small-molecule microarrays, primary screen, biochemical, small-molecule microarray, 635 nm fluorescence (AID 1105); details: FSTL3 binding, higher = more signal;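 further: score merges emission near 667 nm and signal to noise per printed spot across three slides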
[9] = target: Dickkopf-related protein 1 (Homo sapiens) (UniProt O94907); test: DKK1 binders on small-molecule microarrays, primary screen, biochemical, small-molecule microarray, 635 nm fluorescence scan (AID 1106); details: DKK1 binding, higher = more signal;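 further: score merges emission near 667 nm with signal to noise over three replicate slides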
[10] = tested on: Inhibin beta A chain (activin A); test: INHBA (activin A) binders on microarrays, primary screen, biochemical, small-molecule microarray, 635 nm fluorescence scan (AID 1107); details: small-molecule microarray binding, higher = more signal;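 further: mouse activin A protein probed at 4.33 µg/mL on printed slides; score merges bound-protein fluorescence near 667 nm with spot signal-to-noise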

Chain of Fibroblast growth factor 10 (Homo sapiens) (O15520 whole entry, looked up): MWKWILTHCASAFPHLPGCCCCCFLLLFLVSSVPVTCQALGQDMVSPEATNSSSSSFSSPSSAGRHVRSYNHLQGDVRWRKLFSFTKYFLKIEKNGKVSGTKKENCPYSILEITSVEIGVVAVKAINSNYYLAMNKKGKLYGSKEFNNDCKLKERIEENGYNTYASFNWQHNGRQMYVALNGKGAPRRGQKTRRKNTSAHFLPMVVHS
Chain of Follistatin-related protein 3 (Homo sapiens) (O95633 whole entry, looked up): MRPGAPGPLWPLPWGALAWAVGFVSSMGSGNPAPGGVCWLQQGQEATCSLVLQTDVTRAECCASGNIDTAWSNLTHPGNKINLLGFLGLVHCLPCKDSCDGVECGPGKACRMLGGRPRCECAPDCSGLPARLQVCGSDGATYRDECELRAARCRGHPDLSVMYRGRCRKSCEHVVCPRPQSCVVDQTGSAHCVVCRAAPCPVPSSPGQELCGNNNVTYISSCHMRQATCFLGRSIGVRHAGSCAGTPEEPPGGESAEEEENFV
Chain of Epidermal growth factor receptor (Homo sapiens) (P00533 whole entry, looked up): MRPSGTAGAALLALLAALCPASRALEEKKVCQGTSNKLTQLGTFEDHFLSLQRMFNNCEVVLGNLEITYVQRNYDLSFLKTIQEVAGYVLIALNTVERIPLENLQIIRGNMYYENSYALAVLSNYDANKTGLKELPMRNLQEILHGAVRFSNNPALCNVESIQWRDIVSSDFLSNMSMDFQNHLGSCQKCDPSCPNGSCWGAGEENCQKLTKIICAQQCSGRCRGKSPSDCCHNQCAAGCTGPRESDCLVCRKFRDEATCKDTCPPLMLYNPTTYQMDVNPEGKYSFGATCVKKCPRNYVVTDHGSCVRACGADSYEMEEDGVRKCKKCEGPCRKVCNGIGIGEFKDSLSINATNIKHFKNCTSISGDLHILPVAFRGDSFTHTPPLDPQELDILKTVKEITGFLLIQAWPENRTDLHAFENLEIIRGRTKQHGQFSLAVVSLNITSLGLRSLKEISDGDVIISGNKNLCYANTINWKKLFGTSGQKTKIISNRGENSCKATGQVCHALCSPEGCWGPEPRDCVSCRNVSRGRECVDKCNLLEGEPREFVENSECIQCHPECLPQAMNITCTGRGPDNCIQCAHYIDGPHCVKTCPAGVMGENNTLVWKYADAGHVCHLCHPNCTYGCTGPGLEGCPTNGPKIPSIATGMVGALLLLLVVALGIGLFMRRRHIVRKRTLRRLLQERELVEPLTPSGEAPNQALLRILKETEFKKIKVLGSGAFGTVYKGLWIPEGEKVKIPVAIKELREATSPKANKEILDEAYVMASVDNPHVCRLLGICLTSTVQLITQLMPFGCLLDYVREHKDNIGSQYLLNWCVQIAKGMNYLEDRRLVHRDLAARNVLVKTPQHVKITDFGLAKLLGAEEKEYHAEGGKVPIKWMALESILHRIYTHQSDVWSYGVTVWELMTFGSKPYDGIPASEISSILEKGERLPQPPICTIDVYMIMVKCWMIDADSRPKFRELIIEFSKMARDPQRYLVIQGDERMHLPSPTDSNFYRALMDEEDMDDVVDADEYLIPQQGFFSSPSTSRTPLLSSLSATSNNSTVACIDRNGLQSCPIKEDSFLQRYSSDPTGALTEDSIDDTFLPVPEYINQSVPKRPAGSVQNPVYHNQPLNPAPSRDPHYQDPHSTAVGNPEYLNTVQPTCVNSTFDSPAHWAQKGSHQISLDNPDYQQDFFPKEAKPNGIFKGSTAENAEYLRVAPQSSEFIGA
Chain of Dickkopf-related protein 1 (Homo sapiens) (O94907 whole entry, looked up): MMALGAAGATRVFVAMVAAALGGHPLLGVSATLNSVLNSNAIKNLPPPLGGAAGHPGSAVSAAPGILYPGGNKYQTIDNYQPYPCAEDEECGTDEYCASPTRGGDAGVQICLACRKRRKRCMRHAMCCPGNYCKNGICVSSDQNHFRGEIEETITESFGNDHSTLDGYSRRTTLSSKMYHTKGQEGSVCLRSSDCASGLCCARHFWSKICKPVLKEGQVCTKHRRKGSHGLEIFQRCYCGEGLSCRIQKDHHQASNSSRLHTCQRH

Row | SMILES | composite z-score [1] | composite z-score [2] | composite z-score [3] | z-score [4] | composite z-score [5] | composite z-score [6] | composite z-score [7] | composite z-score [8] | composite z-score [9] | composite z-score [10]
1 | COCCOC(=O)N1C(=O)[C@@]2(c3cc(C#CC4(O)CCCCCC4)ccc31)[C@H](C(N)=O)[C@H]1C(=O)O[C@H](c3ccccc3)[C@H](c3ccccc3)N1[C@@H]2c1ccccc1OCCO | 1.28 | 0.919 | -0.423 | -1.96 (inactive) | 1.15 | 1.3 | 0.639 | 1.16 | 0.974 | -0.505
2 | O=C1O[C@@H](c2ccccc2)[C@@H](c2ccccc2)N2[C@@H](c3ccccc3OCCO)[C@]3(C(=O)Nc4ccc(C#CCCO)cc43)[C@@H](C(=O)Nc3nc4ccccc4s3)[C@H]12 | 0.757 | 0.74 | 0.862 | -0.0337 (inactive) | 0.828 | 1.28 | 0.528 | 1.35 | 0.76 | 0.406
3 | C=CC[C@]1(C(=O)N(C)C)N=C(c2ccc(OCCCO)cc2)O[C@H]1c1ccccc1N=[N+]=[N-] | 0.265 | 0.776 | 1.14 | -0.288 (inactive) | 0.762 | 0.346 | -0.257 | 0.859 | -0.367 | 0.889
4 | O=C1O[C@@H](c2ccccc2)[C@@H](c2ccccc2)N2[C@@H](c3ccc(O)cc3)[C@]3(C(=O)Nc4ccc(C#CC5=CCCCC5)cc43)[C@@H](C(=O)N3CCN(c4ncccn4)CC3)[C@H]12 | 1.59 | -0.446 | -0.0675 | -0.339 (inactive) | 1.33 | 1.28 | 0.383 | 0.872 | 0.283 | -0.0915
5 | C=CCOC(=O)[C@H]1[C@@H]2C(=O)O[C@@H](c3ccccc3)[C@@H](c3ccccc3)N2[C@@H](c2ccc(OCCOC(=O)[C@H]3C[C@H]4C(=O)N[C@@H](CCCC[N+](C)(C)C)C(=O)N4[C@H]3c3cccc(OCCO)c3)cc2)[C@]12C(=O)Nc1ccc(I)cc12 | 1.1 | -0.179 | -0.0243 | 0.997 (inactive) | 0.809 | 0.701 | 0.335 | 0.376 | 0.763 | 0.111
6 | CN1C2C=C(CCCO)C(C3C(=O)N(C(N)=O)C(=O)C32)C1c1cccs1 (stereo not given) | -0.254 | 1.3 | 0.492 | 0.359 (inactive) | 1.12 | 0.386 | -0.259 | -0.173 | 1.45 | 0.418
7 | COC(=O)[C@@]1(Cc2ccc(OC)cc2)[C@H]2c3cc(C(=O)N(C)C)n(Cc4ccccc4)c3C[C@H]2CN1C(=O)c1ccccc1 | 0.656 | 0.268 | -0.332 | -2.28 (inactive) | 0.0697 | 0.0849 | -0.342 | -0.0447 | -0.128 | 0.825
8 | CC(C)OC(=O)CC(=O)CC(O)c1cccc(C#N)c1 (stereo not given) | 0.431 | 0.662 | 1.04 | -1.69 (inactive) | 0.632 | 0.646 | 0.23 | 0.74 | -0.618 | 0.964
9 | CCOc1cc(C(O)C2C=CC3C(=O)N(C4CCCCC4)C(=O)C3N2Nc2ccc(OC)cc2)ccc1O (stereo not given) | 0.692 | -0.0443 | 0.913 | -0.556 (inactive) | 0.423 | 1.21 | 0.388 | 0.741 | 0.105 | 0.959
10 | C=CCOC(=O)[C@@H]1[C@H]2C(=O)O[C@H](c3ccccc3)[C@H](c3ccccc3)N2[C@H](c2ccc(OCCOC(=O)[C@H]3C[C@H]4C(=O)N[C@@H](CC(C)C)C(=O)N4[C@H]3c3ccc(O)cc3)cc2)[C@@]12C(=O)Nc1ccc(I)cc12 | 1.25 | 0.198 | -0.093 | 0.242 (inactive) | 1.4 | 1.32 | 1.08 | 1.51 | 0.931 | 0.463
11 | COCCOC(=O)N1C(=O)[C@@]2(c3cc(C#Cc4ccc(OC)cc4)ccc31)[C@H](C(=O)N1CCCCCCC1)[C@H]1C(=O)O[C@H](c3ccccc3)[C@H](c3ccccc3)N1[C@@H]2c1ccc(O)cc1 | 0.773 | 1.12 | 0.522 | -0.527 (inactive) | 0.546 | 1.15 | 0.519 | 1.31 | 0.567 | 1.35
12 | CN(C)CCCN1C(=O)[C@@]2(c3ccc([N+](=O)[O-])cc3)CC(=O)N(CC34CC5CC(CC(C5)C3)C4)[C@@H]2c2ccc(CO)cc21 | 1.68 | 1.83 | 0.543 | 0.626 (inactive) | -0.173 | 0.443 | -0.708 | -0.116 | -0.482 | 0.144
13 | CC(C)(C)OC(=O)CC[C@@]1(C(=O)O)N=C(c2ccc(OCCCO)cc2)O[C@@H]1c1ccccc1 | 0.492 | 0.325 | 0.824 | -0.176 (inactive) | -0.0905 | -0.126 | -0.566 | -0.294 | -0.646 | 0.253
14 | C=C(CCCC)C(=O)CC[C@@H](OC(=O)c1ccccc1-c1ccccc1C(=O)O)c1cccc(OCCO)c1 | 1.13 | -0.302 | -0.353 | 2.89 (inactive) | 0.946 | 0.297 | -0.0833 | 0.556 | 0.339 | 1.2
